This note sets out measurements from PubChem BioAssay AID493192 (National Center for Advancing Translational Sciences (NCATS), 2011).

The structures appear in SMILES notation. Records with an inconclusive call do not appear. A call without a number means that no potency is given here. The source made the active and inactive calls. Calls come from the whole dose curve; as a rule, active = well fitted activation curve with a large enough effect; inconclusive = small, poorly fitted or top-dose-only effect; inactive = no such curve, though single readings can be large or run the other way.
Potency is the fitted concentration of half-maximal effect.

The assay can be described thus: qHTS Assay for Identifying a Potential Treatment of Ataxia-Telangiectasia: Hit Validation.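 Note: phospho-KAP1 level by AlphaLISA as a proxy for ATM-like kinase activity.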 As to conditions: Ataxia-telangiectasia cell-based hit validation qHTS, in ATM-null A-T patient fibroblasts; series mostly up to 76.9 µM. In short, it runs like this:
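hTERT-immortalized A-T patient fibroblasts (F2112) were dosed at up to 76.7 uM final for 60 min at 37C. After a further 30 min incubation, cells were lysed, and phospho-KAP1 was detected by AlphaLISA after 6 hr at 25C.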
With `Cc1ccccc1OCC(=O)Nc1cccc(C(=O)O)c1`, the Potency result is “inactive”.
The value for `CCOC(=O)N1CCC(NC(=O)C2CCN(S(=O)(=O)c3cccc4cccnc34)CC2)CC1` was “inactive”; that for `O=C(COc1ccccc1Cl)NCCCNC(=O)c1cnccn1` was “inactive”; that for `CC(C)c1ccc(-c2cc(C(=O)N3CCOCC3)c3cc(Br)ccc3n2)cc1` was “inactive”.
Consider `CC(C)(C=O)C1=CC(=O)c2ccccc2C1=O`, for which the Potency was 20.7 µM (active).
As to `CC(C)OP(=O)(OC(C)C)C(O)c1ccc(N(C)C)cc1` (configuration not stated), the Potency entry is “inactive”.
To `CCn1c2ccccc2c2c3ncc4cccn4c3ccc21` belongs 46.3 µM (active); to `Clc1cccc(Cl)c1CSc1nnc(-c2ccncc2)s1`, “inactive”.
As to `CCC[C@H]1CCCC/C=C\CCCC(=O)OCCN1C(=O)OC(C)(C)C`, the Potency result is “inactive”.
Consider `COc1ccc2c(c1)cc(C(=O)N[C@H](C(=O)N1CCC(C(=O)O)CC1)C(C)C)n2C`, for which the Potency entry was “inactive”.
With `Cc1[nH]c2c(C)cccc2c1CN1CCC(CO)(Cc2ccccc2)CC1`, the Potency is 1.16 µM (active).
For the molecule `CC(=O)Nc1ccc(NC2=C(Cl)C(=O)c3ccccc3C2=O)cc1`, the Potency entry is “inactive”.
To `NC(=O)c1cc2ccccc2o/c1=N/NC(=O)c1cccc(F)c1` belongs “inactive”; to `CCCc1ccc(S(=O)(=O)Nc2ccc(C)c(NS(C)(=O)=O)c2)cc1`, “inactive”.
To `COc1ccccc1Nc1nc(NCCCN(C)C)nc(N)c1[N+](=O)[O-]` belongs “inactive”; to `COc1ccc(C(=O)/C=C/C(=O)N(CC(=O)NC2CCCCC2)Cc2ccccc2)c(O)c1`, 14.6 µM (active).
The value for `COC1=C(N)C(=O)c2nc(-c3nc(C(=O)O)c(C)c(-c4ccc(OC)c(OC)c4O)c3N)ccc2C1=O` was “inactive”; that for `Cc1ccc(OCC(=O)N(Cc2cccs2)C2CCS(=O)(=O)C2)cc1C` (configuration not stated) was “inactive”.
As to `COc1cccc(CNC(=O)C(CC(C)C)NC(=O)c2ccccc2C)c1` (configuration not stated), the Potency result is “inactive”.
The value for `COc1ccc(C(=O)N2CCCC2(C#N)c2ccccc2)cc1[N+](=O)[O-]` (configuration not stated) was “inactive”; that for `CC(CCc1ccccc1)NC(=O)COC(=O)c1ccc(F)cc1` (configuration not stated) was “inactive”.
To `CCN1CCN(CC(=O)Nc2ccc(C(C)=O)cc2)CC1` belongs 26 µM (active); to `CC(C)(C)n1nc2c(c1NC(=O)C1CC(=O)N(c3ccc(Cl)cc3)C1)CS(=O)(=O)C2` (configuration not stated), “inactive”; to `CCN1CCN(c2oc(COc3ccc(Cl)cc3)nc2C#N)CC1`, “inactive”.
As for `Cc1oc2ccc(OCc3ccc(Br)cc3)cc2c1C(=O)O`, the Potency entry is “inactive”.
The value for `COc1ccc2c(c1)c(N=NC(N)=S)c(O)n2CC(=O)c1ccccc1` was “inactive”.
To `O=C1C(Cl)=C(Nc2ccccc2)C(=O)c2ccccc21` belongs 16.4 µM (active).
On to `COc1ccc(NC(=O)C2CC2)cc1OC1CCCC1`, for which the Potency result is “inactive”.
The value for `CN(C)S(=O)(=O)c1ccc(NC(=O)c2ccc([N+](=O)[O-])cc2)cc1` was “inactive”; that for `COc1ccc(Cl)cc1NC(=O)C[n+]1cccc(C)c1` was “inactive”; that for `COc1ccccc1S(=O)(=O)Nc1ccc(-c2nnc3n2CCCCC3)cc1` was “inactive”.
To `CCC(C)N1C(=S)SC(C)(C)C1N(O)C(=O)NC1CCCCC1` (configuration not stated) belongs “inactive”.
Take `CCOc1ccc(NC2=CC(=O)CCC2)cc1`: the Potency result was “inactive”.
As to `CCOC(=O)c1[nH]c(COC(=O)c2ccccc2NC(=O)c2ccco2)c(C(=O)OCC)c1C`, the Potency entry was “inactive”.
To `COc1cccc(/C=N/NC(=O)c2cc3cc([N+](=O)[O-])ccc3s2)c1O` belongs 51.9 µM (active); to `O=C(O)c1ccc(/C=C/c2nc3ccccc3c(=O)[nH]2)cc1`, “inactive”; to `COc1ccc(C(=O)CSc2nc3ncccc3[nH]2)cc1OC`, “inactive”.
